This note sets out measurements from PubChem BioAssay (NCI).

Common to all, as to assay: NCI-60 one-dose screen, 48 h (100 = growth as untreated, 0 = no growth, -100 = all killed)
Holding throughout (details): 10 µM unless noted

Test [1] deals with NCI-H23 lung.
For test [2], the system named is NCI-H226 lung.
Test [3] has as its system NCI-H322M lung.
The subject of test [4] is HOP-62 NSCLC.
In test [5] the test system is NCI-H460 lung.
Test [6] relates to HOP-92 NSCLC.
The subject of test [7] is NCI-H522 lung.
Test [8] concerns A549/ATCC NSCLC.
The test system of test [9] is 786-0 renal.
The test system of test [10] is COLO 205 colon.

About 83,000 compounds went through this panel and 20% of them were active in at least one assay; those are over-represented in the sample as a whole.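 Assay: single dose, 48 h. Readout: percent growth (0 = no net growth; negative = cell death). Active: <10.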 Unmarked numbers belong to inactive results. Activity calls are given as the source filed them.

Consider `COc1cccc(CCNc2ncnc3c2ncn3Cc2nnc3c4ccccc4c(Cl)nn23)c1`, for which the growth in [1] was 70.1%; in test [2], 66.6%; in test [3], 52.8%; in test [4], 57.5%; in test [5], 61.5%; in [6] it was 42.7%. In addition, the growth in test [7] was 5.17% (active); in test [8], 77.8%; in test [9], 57.7%; in test [10], 90.9%.

On to `C=CCC(CCCC)(C(=O)OCC)C(=O)OCC`, for which the growth is 98.8% in test [1]; 106% in test [2]; 109% in test [3]; 111% in test [4]; 117% in test [5]; 96.2% in test [6]. Further, the growth in test [7] is 94%; in test [8] it was 103%; in test [9], 94.9%; in test [10], 111%.

For `Cc1ccc(C(=O)c2ccc(CC(=O)NN3C(=O)c4ccccc4C3=O)n2C)cc1`, the growth in test [1] was 100%; in test [2] it was 97.8%; in [3] it was 102%; in test [4], 88.9%; in [5], 104%; in test [6], 97.8%. The growth is 88.1% in [7], 101% in test [8], 103% in test [9] and 105% in [10].

As to `Nc1nc(N)c2c(n1)NC(c1cccc(Nc3ccnc4cc(C(F)(F)F)ccc34)c1)CC(c1ccccc1)=N2` (stereo not given), the growth in test [1] was 67.1%; in [2] it was 87.8%; in test [3], 91.8%; in test [4] it was 54.9%; in [5] it was 22.6%; in test [6], 45%. The growth in test [7] is 28.8%; in test [8], 41.4%; in test [9], 67.5%; in test [10], 30.2%.

Turning to `CNC(=O)c1ccccc1Nc1nc(Nc2cc(OC)c(OC)c(OC)c2)ncc1Br`, the growth in [1] is -45.2% (active); in test [2], 10.1%; in [3], -23.2% (active); in test [4], -32.8% (active); in test [5] it was -36.9% (active); in [6], 53.6%. Also, the growth is -49.8% (active) in test [7], -10.4% (active) in [8], -18.1% (active) in test [9] and -71.3% (active) in [10].

As for `CC(C)(C)c1cc(Cl)c(O)c(CNCCO)c1`, the growth is 112% in test [1]; 98.5% in [2]; 118% in test [3]; 101% in test [4]; 101% in [5]; 90.8% in test [6]. Besides, the growth was 106% in [7], 109% in [8], 102% in test [9] and 112% in [10].

`COC(=O)CCC/C=C\C[C@H]1C=CC(=O)/C1=C/C[C@@H](O)C/C=C\CC(F)(F)F`: the growth was -15.2% (active) in test [1]; -48% (active) in test [2]; 46.9% in test [3]; -12.4% (active) in test [4]; -47.2% (active) in test [5]; -18.8% (active) in [6]. For the same compound, the growth in test [7] was -56.6% (active); in [8], -3.51% (active); in [9] it was -39.5% (active); in test [10] it was -36.2% (active).

As for `CCc1ccc(CCC(=O)Nc2ncc(Cc3ccccc3)s2)o1`, the growth in test [1] is 37.6%; in test [2] it was 64.3%; in [3], 54.7%; in test [4], 23%; in test [5], 7.58% (active); in [6], 87.8%. Further, the growth in [7] is -2.33% (active); in test [8], 32%; in test [9], 41.6%; in test [10], 12.3%.

Turning to `COc1ccc(-c2nc(-c3cn(C)c4ncccc34)cs2)cc1`, the growth in test [1] is 11.1% [100 µM]; in test [2], 2.9% [100 µM] (active); in test [3] it was 1.44% [100 µM] (active); in test [4], -49.5% [100 µM] (active); in [5], -43% [100 µM] (active); in test [6], -40.4% [100 µM] (active). The growth in test [7] is 20.1% [100 µM]; in [8] it was 12.4% [100 µM]; in test [9], -30.9% [100 µM] (active); in [10] it was -49.8% [100 µM] (active).

Turning to `C/C(=N\O)[C@@H]1CC[C@]2(CO)CC[C@]3(C)[C@H](CC[C@@H]4[C@@]5(C)CCCNC(C)(C)[C@@H]5CC[C@]43C)[C@@H]12`, the growth is 89.6% in test [1]; 92.6% in test [2]; 94.2% in test [3]; 90% in test [4]; 72.6% in test [5]; 65.6% in test [6]. Besides, the growth in [7] is 90%; in test [8] it was 76.6%; in test [9], 92.3%; in test [10], 81%.

For the compound `Nc1nc(N)c2c(n1)NC(c1cccc(Nc3ccnc4cc(C(F)(F)F)ccc34)c1)CC(c1ccc(Br)cc1)=N2` (stereo not given), the growth in test [1] is 66.3%; in test [2] it was 93.9%; in test [3] it was 96.1%; in [4], 58.2%; in test [5], 29.9%; in test [6], 42.8%. Besides, the growth was 48.8% in [7], 45.9% in [8], 68.9% in test [9] and 34% in [10].

For the compound `COC(=O)c1c2c(c(C)[n+]([O-])c1C)C(=O)C(NCc1cccc(Cl)c1)=CC2=O`, the growth in [1] was 14.7%; in test [2], 79.8%; in [3], 1.86% (active); in test [4] it was 41.6%; in test [5], 10.1%; in test [6] it was 38%. The growth in test [7] is -10.4% (active); in test [8], 6.34% (active); in [9], 39.5%; in [10] it was -50.3% (active).

`CCOC(=O)c1nn(CC(O)c2ccccc2)c(NC(=O)Nc2cccc(F)c2)c1C` (stereo not given): the growth in [1] was 108%; in test [2] it was 84.8%; in test [3], 98.9%; in test [4] it was 104%; in [5] it was 96.3%; in test [6], 99.8%. The growth in test [7] is 84.7%; in test [8], 87.9%; in test [9] it was 99.7%; in [10], 106%.

With `COc1ccc(NC(=O)Nc2ccc(OCCCCCC(=O)NO)cc2)cc1`, the growth in test [1] is 98%; in test [2] it was 100%; in [3], 94.7%; in test [4], 102%; in test [5], 96.3%; in test [6], 94%. For the same compound, the growth in test [7] was 68.1%; in test [8], 90.3%; in [9] it was 97.1%; in [10], 110%.

`Cc1ccc(Cl)cc1NC(=O)c1sc2nc3c(cc2c1N)C(=O)CCC3`: the growth in [1] is 63%; in [2], 88.3%; in test [3] it was 95.7%; in test [4] it was 60.9%; in test [5], 28.1%; in test [6], 56.9%. For the same compound, the growth in [7] is 22.9%; in test [8], 53.9%; in [9], 89.3%; in test [10], 39.7%.

On to `CO[C@H](C(=O)[C@@H](O)[C@@H](C)O)[C@@H]1Cc2cc3cc(O[C@H]4C[C@@H](O[C@H]5C[C@@H](O)[C@H](O)C(C)O5)[C@H](O)C(C)(O)O4)cc(O)c3c(O)c2C(=O)[C@H]1O[C@H]1C[C@@H](O[C@H]2C[C@@H](O[C@H]3C[C@@H](OC)[C@H](O)C(C)O3)[C@@H](O)C(C)O2)[C@H](O)C(C)O1` (stereo not given in full), for which the growth was 16.4% in test [1]; -29.7% (active) in test [2]; 21.1% in test [3]; 1.64% (active) in [4]; 12.9% in test [5]; 25.2% in test [6]. The growth in test [7] was -17.6% (active); in test [8], 6.26% (active); in [9] it was 26.6%; in [10], -42.4% (active).

Turning to `Cc1nc2sc(C(=O)Nc3cccc(Br)c3C)c(N)c2cc1C(O)c1ccccc1` (stereo not given), the growth was 18.5% in test [1]; 38.3% in test [2]; 42.2% in [3]; 21.2% in test [4]; -0.559% (active) in test [5]; 24% in test [6]. Besides, the growth in [7] is 2.97% (active); in [8], 9.65% (active); in test [9] it was 15.5%; in test [10] it was -51.6% (active).

Consider `O=C1Nc2ccccc2/C1=C/c1cccn1C(=O)c1ccc(Cl)s1`, for which the growth in [1] is 30.2%; in [2] it was 61.7%; in test [3], 50.4%; in test [4] it was 52.3%; in test [5], 75.7%; in test [6], 70.2%. Also, the growth in [7] is 37.8%; in [8] it was 23.4%; in test [9], 85.3%; in [10], 68%.

As for `CCCC(CC)(C(=O)Nc1ccc2nc(C)cc(N)c2c1)C(=O)Nc1ccc2nc(C)cc(N)c2c1`, the growth in [1] is 94.1%; in test [2], 97.8%; in test [3], 108%; in test [4] it was 107%; in [5], 106%; in [6] it was 117%. In addition, the growth in test [7] was 92%; in test [8], 98.3%; in test [9] it was 103%; in test [10] it was 114%.

Take `CCOC(=O)C(Cc1ccc(OC)cc1)C(=O)OCC`: the growth is 17.6% in test [1]; 65.9% in [2]; 36.3% in test [3]; 52.8% in [4]; 30.4% in [5]; -1.28% (active) in test [6]. Also, the growth was 25% in test [7], 51.7% in test [8], 39.3% in test [9] and 71.6% in [10].

For the compound `Cc1cc(Nc2ccc(C(=O)N3CCCC3)cc2)nc(NCCCNc2ccnc3cc(Cl)ccc23)n1`, the growth is 87.8% in test [1]; 105% in test [2]; 85.8% in test [3]; 81.2% in [4]; 59.4% in test [5]; 90.5% in [6]. The growth in [7] was 65.6%; in [8], 104%; in [9], 87.9%; in [10] it was 76.5%.

`NNCCc1ccc(NC(=O)CCCc2ccc(C(=O)Nc3ccccc3N)cc2)cc1`: the growth is 76.5% in test [1]; 74.3% in test [2]; 87% in [3]; 69.6% in [4]; 66.3% in test [5]; 31.2% in [6]. Also, the growth in test [7] is 13.1%; in [8], 85.4%; in test [9], 81.6%; in test [10], 75.6%.

Regarding `COc1cc(/C=C2\CN(S(=O)(=O)c3ccccc3)C/C(=C\c3cc(CN4CCCCC4)c(O)c(OC)c3)C2=O)cc(CN2CCCCC2)c1O`, the growth in test [1] was -74.7% (active); in [2], 43.4%; in test [3] it was -30.1% (active); in test [4], 104%; in test [5], -62.6% (active); in test [6], -65.2% (active). Also, the growth in [7] is -46.8% (active); in test [8] it was 12.1%; in test [9], -68.8% (active); in [10], -4.52% (active).

For `O=C(CCl)NNc1nccc(Nc2ccc(S(=O)(=O)Nc3ccncc3)cc2)n1`, the growth in [1] is 40.5%; in [2] it was 70.8%; in test [3], 64.4%; in test [4], 83.2%; in [5], 27.9%; in test [6], 37.3%. For the same compound, the growth in [7] was -42.9% (active); in test [8], 71.5%; in test [9], 24.1%; in [10], 82.2%.

For the compound `O=C(CI)NC(=O)NC(=O)NCc1ccccc1`, the growth is 32.6% in test [1]; -43.6% (active) in test [2]; 86.4% in [3]; 85.9% in test [4]; 102% in [5]; -17.4% (active) in [6]. For the same compound, the growth is -82% (active) in test [7], 92.9% in test [8], 23.9% in test [9] and -41.4% (active) in test [10].

Consider `O=C(/C=C/c1ccc(Oc2ccc(Br)cc2)cc1)c1ccc(Br)cc1`, for which the growth in test [1] is 95.3%; in test [2], 103%; in [3], 95.3%; in test [4] it was 99.9%; in test [5] it was 105%; in [6], 91.6%. The growth was 91.1% in test [7], 94.4% in [8], 101% in [9] and 113% in test [10].
